Laboratory results taken from publication PMC12820563, “FoxP3 forms a head-to-head dimer in vivo and stabilizes its multimerization on adjacent microsatellites”.
Over roughly 16,000 sequences, “rpm ratio (pull-down/input)” has its median near 0.94; the highest 2% begin near 1.7. This is one part of a sample in which the highest values are shown more often than they occur.

Target: T1, MBP-FoxP1dN (Mus musculus, UniProt P58462 326-579)
T1 sequence: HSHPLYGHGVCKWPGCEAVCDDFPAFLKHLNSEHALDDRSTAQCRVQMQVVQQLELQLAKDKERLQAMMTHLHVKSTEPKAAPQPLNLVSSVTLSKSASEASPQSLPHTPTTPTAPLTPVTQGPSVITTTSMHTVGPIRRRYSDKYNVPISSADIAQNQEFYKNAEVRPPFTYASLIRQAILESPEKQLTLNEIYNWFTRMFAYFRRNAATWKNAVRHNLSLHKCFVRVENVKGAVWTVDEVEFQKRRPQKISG
Test: PD-seq (MBP pull-down with sequencing); 20 mM Tris-HCl pH 7.5, 100 mM NaCl, 1.5 mM MgCl2, 0.4 uM protein, 0.1 uM dsDNA library, 30 min, room temperature, amylose pull-down; high values mean tight binding
Details: protein: recombinant; tags: His6-MBP; chain copies: 2; dsDNA, one strand shown
Outline: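 Amylose resin was used to capture complexes formed during 30 min at room temperature in Tris pH 7.5 buffer with NaCl and MgCl2 between 0.4 µM His6-MBP-tagged mouse FoxP3 or FoxP1 fragment lacking the N-terminus, expressed in E. coli, and 0.1 µM Klenow-filled double-stranded degenerate DNA library. After three washes, the DNA was released with proteinase K, barcoded by PCR and sequenced on Illumina. Binding is pooled-replicate reads-per-million enrichment, pull-down over input.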

| Sequence | binding signal |
| --- | --- |
| GATGATTGTTCTCCCAGCTGATGAATTCGTTGGGTCGAGTAAACAAATTTTCCTAATCTTTCTGTTCAAGCGCCATCTAC | 0.781 RPM ratio (pull-down/input) |
| GATGATTGTTCTCCCAGCTGATGAATTGAACTAATCGAGTAAACAAATTTTCCTAATCTTTCTGTTCAAGCGCCATCTAC | 0.992 RPM ratio (pull-down/input) |
| GATGATTGTTCTCCCAGCTGATGAATTTCGAGTTTCGAGTAAACAAATTTTCCTAATCTTTCTGTTCAAGCGCCATCTAC | 0.851 RPM ratio (pull-down/input) |
| GATGATTGTTCTCCCAGCTGATGAATTTTGAACTTCGAGTAAACAAATTTTCCTAATCTTTCTGTTCAAGCGCCATCTAC | 0.94 RPM ratio (pull-down/input) |
| GATGATTGTTCTCCCAGCTGATGAATTTAGTTTATCGAGTAAACAAATTTTCCTAATCTTTCTGTTCAAGCGCCATCTAC | 1.89 RPM ratio (pull-down/input) |
| GATGATTGTTCTCCCAGCTGATGAATTGACATCCTCGAGTAAACAAATTTTCCTAATCTTTCTGTTCAAGCGCCATCTAC | 1.19 RPM ratio (pull-down/input) |
| GATGATTGTTCTCCCAGCTGATGAATTCTCCCTCTCGAGTAAACAAATTTTCCTAATCTTTCTGTTCAAGCGCCATCTAC | 0.869 RPM ratio (pull-down/input) |
| GATGATTGTTCTCCCAGCTGATGAATTGCGCCCCTCGAGTAAACAAATTTTCCTAATCTTTCTGTTCAAGCGCCATCTAC | 0.966 RPM ratio (pull-down/input) |
| GATGATTGTTCTCCCAGCTGATGAATTCTTGTTTTCGAGTAAACAAATTTTCCTAATCTTTCTGTTCAAGCGCCATCTAC | 2.77 RPM ratio (pull-down/input) |
| GATGATTGTTCTCCCAGCTGATGAATTGAATGTTTCGAGTAAACAAATTTTCCTAATCTTTCTGTTCAAGCGCCATCTAC | 1.01 RPM ratio (pull-down/input) |
| GATGATTGTTCTCCCAGCTGATGAATTAACAGACTCGAGTAAACAAATTTTCCTAATCTTTCTGTTCAAGCGCCATCTAC | 0.866 RPM ratio (pull-down/input) |
| GATGATTGTTCTCCCAGCTGATGAATTAACCTGCTCGAGTAAACAAATTTTCCTAATCTTTCTGTTCAAGCGCCATCTAC | 0.79 RPM ratio (pull-down/input) |
| GATGATTGTTCTCCCAGCTGATGAATTGATTCACTCGAGTAAACAAATTTTCCTAATCTTTCTGTTCAAGCGCCATCTAC | 1.03 RPM ratio (pull-down/input) |
| GATGATTGTTCTCCCAGCTGATGAATTGTTGTTTTCGAGTAAACAAATTTTCCTAATCTTTCTGTTCAAGCGCCATCTAC | 3.52 RPM ratio (pull-down/input) |
| GATGATTGTTCTCCCAGCTGATGAATTTGGCAGCTCGAGTAAACAAATTTTCCTAATCTTTCTGTTCAAGCGCCATCTAC | 0.875 RPM ratio (pull-down/input) |
| GATGATTGTTCTCCCAGCTGATGAATTACAGTACTCGAGTAAACAAATTTTCCTAATCTTTCTGTTCAAGCGCCATCTAC | 1.06 RPM ratio (pull-down/input) |
| GATGATTGTTCTCCCAGCTGATGAATTTGCTATGTCGAGTAAACAAATTTTCCTAATCTTTCTGTTCAAGCGCCATCTAC | 1.06 RPM ratio (pull-down/input) |
| GATGATTGTTCTCCCAGCTGATGAATTCTGTTGATCGAGTAAACAAATTTTCCTAATCTTTCTGTTCAAGCGCCATCTAC | 2.26 RPM ratio (pull-down/input) |
| GATGATTGTTCTCCCAGCTGATGAATTCGATTGCTCGAGTAAACAAATTTTCCTAATCTTTCTGTTCAAGCGCCATCTAC | 0.842 RPM ratio (pull-down/input) |
| GATGATTGTTCTCCCAGCTGATGAATTGAACGTCTCGAGTAAACAAATTTTCCTAATCTTTCTGTTCAAGCGCCATCTAC | 0.787 RPM ratio (pull-down/input) |
| GATGATTGTTCTCCCAGCTGATGAATTATACAGCTCGAGTAAACAAATTTTCCTAATCTTTCTGTTCAAGCGCCATCTAC | 1.03 RPM ratio (pull-down/input) |
| GATGATTGTTCTCCCAGCTGATGAATTAGTATTATCGAGTAAACAAATTTTCCTAATCTTTCTGTTCAAGCGCCATCTAC | 1.75 RPM ratio (pull-down/input) |
| GATGATTGTTCTCCCAGCTGATGAATTGACTAGTTCGAGTAAACAAATTTTCCTAATCTTTCTGTTCAAGCGCCATCTAC | 1.08 RPM ratio (pull-down/input) |
